Bioassay records as filed in PubChem BioAssay.
Rab9 prom act – activators of Rab9 promoter; Potency, µM (top dose mostly 9.22 µM), for the others: top-dose activation, negative = inhibition, usual class: activators; Huh7 Rab9 promoter-luciferase reporter, luminescence, 24 h; 2.8% of 320,000 active; AID 485297; note: % of control where 0% means no effect; nearly all actives have a fitted effect of over 60% in size
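Rab9 promoter-driven luciferase in stably transfected Huh7 cells; 1500 cells/well rested 2 h, exposed to compound in DMSO for 24 h at 37 °C, 5% CO2. Luminescence read 10 min after adding luciferase reagent at ambient temperature.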
ELG1 genotoxic – induces genotoxicity in HEK293T cells with luciferase-tagged ELG1. HEK293T ELG1-luciferase reporter, luminescence, 16 h. Potency, µM (top dose mostly 46 µM), without a hit: at the top dose activity change, positive = activation, hits mostly activators. 1.3% of 330,000 active; note: % of control where 0% means no effect; nearly all actives have a fitted effect of over 60% in size
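After overnight (16 hr) compound treatment at 37 °C, ELG1-luciferase HEK293T cells were lysed with ONE-Glo; luminescence quantified 30 min later at room temperature.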
SMN2 splice enh – increases expression of the SMN2 splice variant; HEK293 SMN2-luciferase splicing reporter, luminescence, 30-36 h; Potency, µM (titrated, usually from 46.1 µM), for inactives: top-dose activity change, positive = activation, hits mostly activators; 2.8% of 210,000 active; AID 1458; note: % of control where 0% means no effect; nearly all actives have a fitted effect of over 55% in size
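qHTS luciferase splicing reporter: luminescence rises when SMN2 exon 7 is included in transfected HEK293 cells. Compound exposure lasted 30-36 h at 37C, with 4.5 mM final sodium butyrate as control, followed by a ONE-Glo read.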
NPC1 prom act – activators of NPC1 promoter. Huh7 NPC1 promoter luciferase reporter, 24 h. Potency, µM (series often up to 9.22 µM), for the others: at the top dose activation, most hits filed as activators. 2.4% of 320,000 active; note: % of control where 0% means no effect; nearly all actives have a fitted effect of over 60% in size
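Huh7 reporter cells (NPC1 promoter driving luciferase) are dosed with compound for 24 h at 37 °C, 5% CO2; luciferase detection reagent is then added and luminescence measured after 10 min at ambient temperature.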
ELG1 DNA repair – blocks ELG1-dependent DNA repair in HEK293T cells; HEK293T ELG1-luciferase reporter, luminescence, 16 h; DNA damage induced by 5-fluorouridine; Potency, µM (top dose mostly 46.1 µM), inactives show top-dose activity change, negative = inhibition, usual class: inhibitors; 2.3% of 330,000 active; note: % is set by controls: 0 for no effect and ±100 for the full control effect; nearly all actives have a fitted effect of over 55% in size
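Cells (2,000 per well) received 5-fluorouridine plus test compound or DMSO and were incubated 16 hr at 37 °C, 5% CO2. Luciferase activity was read by luminescence 30 min after ONE-Glo addition; signal suppression marked inhibition of damage-induced ELG1 function.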
FLuc modulator – firefly luciferase modulation, counter-screen for miR-21 project; P08659; purified FLuc, Km substrates, luminescence inhibition; Potency, µM (doses to about 57.5 µM), for the others: at the highest dose activity change, negative = inhibition, hits mostly inhibitors; 6.9% of 360,000 active; AID 588342;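 note: plate controls were vehicle for no effect and reference inhibitor for full effect; nearly all actives have a fitted effect of over 55% in size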
Target sequence (P08659 whole entry, looked up): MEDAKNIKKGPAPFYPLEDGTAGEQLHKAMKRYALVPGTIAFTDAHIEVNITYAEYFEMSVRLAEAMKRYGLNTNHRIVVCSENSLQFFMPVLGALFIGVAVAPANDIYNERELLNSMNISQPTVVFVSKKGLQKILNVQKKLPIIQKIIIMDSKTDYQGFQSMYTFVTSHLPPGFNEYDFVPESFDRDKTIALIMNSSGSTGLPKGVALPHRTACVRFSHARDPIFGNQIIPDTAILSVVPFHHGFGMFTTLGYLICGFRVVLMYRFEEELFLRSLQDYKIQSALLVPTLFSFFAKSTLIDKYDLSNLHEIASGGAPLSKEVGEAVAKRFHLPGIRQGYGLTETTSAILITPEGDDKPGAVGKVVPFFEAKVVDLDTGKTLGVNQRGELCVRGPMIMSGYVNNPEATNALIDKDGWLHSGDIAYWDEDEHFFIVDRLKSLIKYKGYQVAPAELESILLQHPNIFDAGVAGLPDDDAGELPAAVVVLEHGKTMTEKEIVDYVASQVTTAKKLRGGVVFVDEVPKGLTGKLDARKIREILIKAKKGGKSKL
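Purified P. pyralis luciferase (10nM final) with 10uM D-luciferin and 10uM ATP (Km levels) in 50mM Tris acetate pH 7.5, 10mM Mg acetate, 0.01% Tween-20, 0.05% BSA; qHTS 6-point titration, ~60 µM downward; luminescence read.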
Numbers without * were called inactive; u = inconclusive; x = no result shown; [ ] = dose if it differs, or a comment. The list is not random: actives were taken first. Their share in the collection is about 9.4%. Calls come from the whole dose curve; as a rule, active = well fitted curve in the direction sought with a large enough effect; inconclusive = small, poorly fitted or top-dose-only effect, or another doubt; inactive = no such curve, though single readings can be large; an effect the other way counts as inactive or inconclusive. Potency is the fitted concentration of half-maximal effect.

SMILES	Rab9 prom act	ELG1 genotoxic	SMN2 splice enh	NPC1 prom act	ELG1 DNA repair	FLuc modulator
Cc1ccc(OCC(=O)Nc2ccc3nc(SCC(=O)Nc4ccc(C)cc4C)sc3c2)cc1	x	x	x	x	x	1.4%
CC(C)c1cnc2c(c1SCC(=O)c1ccccc1)c(=O)n(C)c(=O)n2C	x	x	x	x	x	-11.0%
Cc1cccc(C)c1NC(=O)CNC(=O)C(NC(=O)c1ccc(C(C)(C)C)cc1)C(C)C (stereo not drawn)	0.6%	-0.2%	x	0.9%	5.17µM*	-1.1%
Cc1ccc(/C=N\NC(=O)/C(=C\Nc2nccc(C)n2)NC(=O)c2ccccc2)cc1	-2.4%	-3.1%	x	-3.7%	15.4%	15.1µM*
Brc1ccc(C2=NC(Cc3ccccc3)CO2)cc1 (stereo not drawn)	u	u	7.08µM*	u	u	6.75µM*
Cc1ccc(NC2(c3ccccc3)C(=O)c3ccccc3C2=O)cc1F	x	x	8.4%	x	x	3.3%
O=C(Oc1ccc(-c2csnn2)cc1)C1CC1	-0.5%	-0.3%	x	-5.6%	-1.3%	16.9µM*
CN1CCN(c2ccc(NC(=O)C(C)(c3ccccc3)c3ccccc3)cc2)CC1	-0.3%	-3.0%	x	-5.2%	0.0%	1.4%
O=C(/C=C/c1ccc(O)cc1)c1ccc(NC2=C(N3CCCCC3)C(=O)c3ccccc3C2=O)cc1	-29.2%	-5.7%	-98.8%	-34.9%	2.1%	7.57µM*
CC(C)N1C(=O)CN(C2CCCCCC2)C(=O)C1c1ccccc1F (stereo not drawn)	u	u	6.6%	3.55µM*	u	-14.0%
Cc1nc(-c2ccc(NC(=O)c3ccco3)cc2)cs1	u	0.206µM*	x	u	u	0.0675µM*
COC(=O)c1sccc1NC(=O)/C=C/c1ccc(Cl)cc1	u	u	u	4.3%	u	u
CCOc1ccccc1C(=O)N/N=C/c1c[nH]c2ccccc12	0.4%	0.4%	-4.1%	-9.1%	15.3%	u
CCOc1ccccc1NC(=O)NCCn1c(=O)oc2ccc(C)cc21	x	x	-5.5%	x	x	-6.7%
O=C(N/N=C/c1ccc(Cl)cc1)c1cc(-c2cccnc2)nc2ccccc12	-17.6%	6.0%	-25.8%	-32.1%	u	-6.7%
COC(=O)c1ccccc1NC(=S)N(Cc1ccc2c(c1)OCO2)Cc1cc2cc(C)ccc2[nH]c1=O	-1.5%	-3.2%	-17.7%	-4.2%	6.51µM*	0.9%
O=C(Nc1cccc(NC(=O)c2ccc(F)cc2)c1)c1ccc(F)cc1	14.4%	6.6%	x	0.9%	0.7%	-2.3%
CC(=O)N(C)c1ccc(NC(=O)/C=C/c2ccccc2Cl)cc1	u	u	28.7%	28.9%	u	6.01µM*
COc1ccc(OC)c(NC(=O)N2CCC3(CC2)Oc2ccccc2C(=O)N3Cc2ccccc2F)c1	x	x	-16.9%	x	x	-3.8%
CCC(C)c1ccc2oc(-c3ccc(NC(=O)Cn4cnc5c(=O)n(C)c(=O)n(C)c54)cc3)nc2c1 (stereo not drawn)	u	6.7%	-48.0%	22.5%	u	12µM*
COc1cc(/C=N/Nc2ccc(F)cc2F)cc(OC)c1O	2.0%	10.5%	-10.2%	2.0%	u	16.9µM*
CN(C)S(=O)(=O)c1ccc2c(c1)N(CC(=O)Nc1ccc(F)cc1)C(=O)CS2	x	x	x	x	x	5.6%
NCC(=O)NC1(C(=O)O)CCCC1	x	x	-2.3%[9.22 µM]	x	x	x
Cn1cc(/C=N/NC(=O)c2cc3cc(Br)ccc3o2)c2ccccc21	5.2%	-0.8%	x	9.4%	-8.7%	8.49µM*
Cn1c(=O)c2c(nc(NCCCN3CCOCC3)n2Cc2ccc(Cl)cc2)n(C)c1=O	24.6%	-1.3%	13.0%	24.6%	-1.5%	9.2%
O=c1[nH]c(C2CCN(S(=O)(=O)c3cccc([N+](=O)[O-])c3)CC2)nc2c1nnn2Cc1ccccc1	2.1%	4.4%	x	-3.9%	u	-0.5%
COc1ccc(-c2ccc(SCC(=O)N3CCCC3)nn2)cc1OC	-2.5%	-1.5%	7.9%	4.4%	0.1%	u
O=C1OCC(CO)(CO)N=C1NNc1ccccc1[N+](=O)[O-]	1.3%	8.8%	x	-5.9%	7.3µM*	-19.5%
CCNc1ncc2ncc(=O)n(C)c2n1	x	x	0.1%	x	x	x
